Assay results as given in PMC5540273 (PLoS ONE, 2017).
Where “and” joins values, the source holds several entries; their conditions need not be identical. Equal entries are not always repeated. Where two headings read alike, the source gives them in different places.

Columns and labels:
[1] = test system: GRK4; conditions: concentration: 1 μM, replicates: in singlicate; n = 1
[2] = test system: GRK7; conditions: concentration: 1 μM, replicates: in singlicate; n = 1
[3] = test system: GSK3A; conditions: concentration: 1 μM, replicates: in singlicate, n = 1
[4] = test system: GSK3B; conditions: n = 1
[5] = test system: T1, HASPIN; conditions: concentration: 1 μM, replicates: in singlicate, n = 1
T1 construct: gene GSG2

[6] = test system: HCK; conditions: concentration: 1 μM, replicates: in singlicate, n = 1
[7] = test system: HIPK1; conditions: concentration: 1 μM, replicates: in singlicate; n = 1
[8] = test system: HIPK2; conditions: concentration: 1 μM, replicates: in singlicate, n = 1
[9] = test system: HIPK3; conditions: concentration: 1 μM, replicates: in singlicate, n = 1
[10] = test system: HIPK4; conditions: concentration: 1 μM, replicates: in singlicate, n = 1
[11] = concentration: 1 μM, replicates: in singlicate
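Also: KINOMEscan kinase panel screen.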

With `COC(=O)Nc1nc2cc(Oc3ccc(NC(=O)Nc4cc(F)ccc4F)cc3)ccc2[nH]1.Cl` [GW701424] the “%Inh” value [1] was 0%, the “%Inh” value [2] was 0% and the “%Inh” value [3] was 3%. The “%Inh” value [4, 11] was 11%, the “%Inh” value [5] was 0% and the “%Inh” value [6] was 6%. For the same molecule, the “%Inh” value [7] was 0%, the “%Inh” value [8] was 0% and the “%Inh” value [9] was 5%. The “%Inh” value [10] was 29%.
For `O=C(Nc1n[nH]c2cc(-c3cccc(F)c3)ccc12)C1CC1` [SB-735464], the “%Inh” value [1] was 38%, the “%Inh” value [2] was 6% and the “%Inh” value [3] was 43%. The “%Inh” value ([4]; 1 µM) was 22%, the “%Inh” value [5] was 30% and the “%Inh” value [6] was 0%. The “%Inh” value [7] was 7%, the “%Inh” value [8] was 22% and the “%Inh” value [9] was 31%. For the same molecule, the “%Inh” value [10] was 9%.
With `CC(C)(CN)c1nc(-c2ccc(Cl)c(O)c2)c(-c2ccncc2)[nH]1.O=C(O)C(F)(F)F` [SB-477794] the “%Inh” value [1] was 0%, the “%Inh” value [2] was 0% and the “%Inh” value ([3]; 1 µM) was 49% and 58%. The “%Inh” value ([4]; concentration: 1 μM, replicates: in singlicate, 1 µM) was 29% and 14%, the “%Inh” value ([5]; 1 µM) was 58% and 57% and the “%Inh” value ([6]; 1 µM) was 96.6% and 96%. The “%Inh” value [7] was 0%, the “%Inh” value ([8]; 1 µM) was 1% and 37% and the “%Inh” value ([9]; 1 µM) was 20% and 4%. The “%Inh” value ([10]; 1 µM) was 0% and 13%.
In the case of `Nc1nccc(-c2c(-c3ccc(F)cc3)ncn2C2CCN(CC(F)(F)F)CC2)n1` [SB-236560], the “%Inh” value [1] was 10%, the “%Inh” value [2] was 2% and the “%Inh” value [3] was 0%. For the same molecule, the “%Inh” value [4, 11] was 0%, the “%Inh” value [5] was 36% and the “%Inh” value [6] was 0%. For the same molecule, the “%Inh” value [7] was 27%, the “%Inh” value [8] was 57% and the “%Inh” value [9] was 0%. The “%Inh” value [10] was 0%.
With `c1ccc(-c2cc(-c3c[nH]nc3-c3ccccn3)ccn2)cc1` [GW576604] the “%Inh” value [1] was 0%, the “%Inh” value [2] was 0% and the “%Inh” value [3] was 11%. The “%Inh” value [4, 11] was 0%, the “%Inh” value [5] was 16% and the “%Inh” value [6] was 0%. The “%Inh” value [7] was 0%, the “%Inh” value [8] was 0% and the “%Inh” value [9] was 15%. The “%Inh” value [10] was 6%.
With `Cc1ccc(NC(=O)c2ccnc(N3CCN(C)CC3)c2)cc1-c1ccc(C(=O)NCC2CC2)cc1` [GW775604] the “%Inh” value [1] was 15%, the “%Inh” value [2] was 0% and the “%Inh” value [3] was 0%. The “%Inh” value [4, 11] was 0%, the “%Inh” value [5] was 0% and the “%Inh” value [6] was 9%. For the same molecule, the “%Inh” value [7] was 0%, the “%Inh” value [8] was 0% and the “%Inh” value [9] was 0%. The “%Inh” value [10] was 0%.
With `O=c1cc(N2CCOCC2)nc2n(Cc3cccc(F)c3)ccn12` [GSK2297430] the “%Inh” value [1] was 1%, the “%Inh” value [2] was 0% and the “%Inh” value [3] was 0%. For the same molecule, the “%Inh” value [4, 11] was 11%, the “%Inh” value [5] was 4% and the “%Inh” value [6] was 0%. The “%Inh” value [7] was 0%, the “%Inh” value [8] was 0% and the “%Inh” value [9] was 9%. For the same molecule, the “%Inh” value [10] was 0%.
With `Cn1ccc2ncnc(Oc3ccc(NC(=O)Nc4ccncc4)c(Cl)c3)c21` the “%Inh” value [1] was 19%, the “%Inh” value [2] was 0% and the “%Inh” value [3] was 29%. The “%Inh” value [4, 11] was 0%, the “%Inh” value [5] was 28% and the “%Inh” value [6] was 0%. For the same molecule, the “%Inh” value [7] was 17%, the “%Inh” value [8] was 0% and the “%Inh” value [9] was 0%. For the same molecule, the “%Inh” value [10] was 0%.
With `COc1ccc(COc2cc(-n3cnc4ccccc43)sc2C(N)=O)cc1` [GSK1024304] the “%Inh” value [1] was 1%, the “%Inh” value [2] was 0% and the “%Inh” value [3] was 14%. The “%Inh” value [4, 11] was 0%, the “%Inh” value [5] was 0% and the “%Inh” value [6] was 0%. For the same molecule, the “%Inh” value [7] was 18%, the “%Inh” value [8] was 18% and the “%Inh” value [9] was 21%. The “%Inh” value [10] was 8%.
With `CN1c2ccc(CNc3ccc(F)cc3)cc2-c2c(cnn2C)S1(=O)=O` the “%Inh” value [1] was 0%, the “%Inh” value [2] was 0% and the “%Inh” value [3] was 22%. The “%Inh” value [4, 11] was 0%, the “%Inh” value [5] was 33% and the “%Inh” value [6] was 4%. For the same molecule, the “%Inh” value [7] was 35%, the “%Inh” value [8] was 0% and the “%Inh” value [9] was 0%. For the same molecule, the “%Inh” value [10] was 0%.
For `Cc1ccc(C(=O)NCC(N)=O)cc1-n1c(C)cc(OCc2ccc(F)cc2F)c(Br)c1=O`, the “%Inh” value [1] was 0%, the “%Inh” value [2] was 0% and the “%Inh” value [3] was 58%. The “%Inh” value [4, 11] was 0%, the “%Inh” value [5] was 0% and the “%Inh” value [6] was 21%. For the same molecule, the “%Inh” value [7] was 46%, the “%Inh” value [8] was 0% and the “%Inh” value [9] was 0%. For the same molecule, the “%Inh” value [10] was 0%.
In the case of `O=C(NCCNc1ccnc(Nc2ccc(F)cc2)n1)Nc1ccccc1F` [GSK1379880], the “%Inh” value [1] was 0%, the “%Inh” value [2] was 0% and the “%Inh” value [3] was 2%. For the same molecule, the “%Inh” value [4, 11] was 0%, the “%Inh” value [5] was 0% and the “%Inh” value [6] was 0%. The “%Inh” value [7] was 0%, the “%Inh” value [8] was 0% and the “%Inh” value [9] was 19%. For the same molecule, the “%Inh” value [10] was 0%.
For `CSc1ccc(-c2cc3ncnc(SCC(=O)O)c3s2)cc1`, the “%Inh” value [1] was 0%, the “%Inh” value [2] was 2% and the “%Inh” value [3] was 0%. The “%Inh” value [4, 11] was 0%, the “%Inh” value [5] was 0% and the “%Inh” value [6] was 33%. For the same molecule, the “%Inh” value [7] was 55%, the “%Inh” value [8] was 52% and the “%Inh” value [9] was 33%. The “%Inh” value [10] was 22%.
In the case of `O=c1cc(N2CCOCC2)nc2n(Cc3cccc4ccccc34)ccn12` [GSK2333389], the “%Inh” value [1] was 0%, the “%Inh” value [2] was 0% and the “%Inh” value [3] was 9%. The “%Inh” value [4, 11] was 10%, the “%Inh” value [5] was 0% and the “%Inh” value [6] was 0%. The “%Inh” value [7] was 0%, the “%Inh” value [8] was 0% and the “%Inh” value [9] was 21%. The “%Inh” value [10] was 5%.
With `COc1cc2c(cc1OCCN1CCN(C)CC1)ncc1c3ccc(C#N)cc3[nH]c21` the “%Inh” value [1] was 0%, the “%Inh” value [2] was 0% and the “%Inh” value [3] was 0%. For the same molecule, the “%Inh” value [4, 11] was 0%, the “%Inh” value [5] was 76% and the “%Inh” value [6] was 0%. For the same molecule, the “%Inh” value [7] was 97.6%, the “%Inh” value [8] was 100% and the “%Inh” value [9] was 96%. For the same molecule, the “%Inh” value [10] was 55%.
In the case of `Cl.Oc1cccc(Nc2ccnc3cc(-c4ccncc4)ccc23)c1` [GW494601], the “%Inh” value [1] was 0%, the “%Inh” value [2] was 0% and the “%Inh” value [3] was 23%. For the same molecule, the “%Inh” value [4, 11] was 0%, the “%Inh” value [5] was 55% and the “%Inh” value [6] was 97.7%. The “%Inh” value [7] was 0%, the “%Inh” value [8] was 0% and the “%Inh” value [9] was 0%. The “%Inh” value [10] was 0%.
